This note sets out measurements from PubChem BioAssay AID504333 (National Center for Advancing Translational Sciences (NCATS), 2011).

The structures appear in SMILES notation. About 16,000 (4.4%) of roughly 360,000 compounds were called active. About 9% were inconclusive and are not listed. This is one part of a sample in which actives are shown more often than they occur. Unmarked numbers belong to inactive results. Calls follow the shape of the dose curve; as a rule, active = well fitted inhibition curve with a large enough effect; inconclusive = small, poorly fitted or top-dose-only effect; inactive = no such curve, though single readings can be large or run the other way.
% is scaled to controls: 0 for no effect and ±100 for the full control effect; potency is read from the fitted curve at half-maximal effect.

Bromodomain adjacent to zinc finger domain protein 2B (Homo sapiens), sequence (Q9UIF8 whole entry, looked up, the tested form may be a part): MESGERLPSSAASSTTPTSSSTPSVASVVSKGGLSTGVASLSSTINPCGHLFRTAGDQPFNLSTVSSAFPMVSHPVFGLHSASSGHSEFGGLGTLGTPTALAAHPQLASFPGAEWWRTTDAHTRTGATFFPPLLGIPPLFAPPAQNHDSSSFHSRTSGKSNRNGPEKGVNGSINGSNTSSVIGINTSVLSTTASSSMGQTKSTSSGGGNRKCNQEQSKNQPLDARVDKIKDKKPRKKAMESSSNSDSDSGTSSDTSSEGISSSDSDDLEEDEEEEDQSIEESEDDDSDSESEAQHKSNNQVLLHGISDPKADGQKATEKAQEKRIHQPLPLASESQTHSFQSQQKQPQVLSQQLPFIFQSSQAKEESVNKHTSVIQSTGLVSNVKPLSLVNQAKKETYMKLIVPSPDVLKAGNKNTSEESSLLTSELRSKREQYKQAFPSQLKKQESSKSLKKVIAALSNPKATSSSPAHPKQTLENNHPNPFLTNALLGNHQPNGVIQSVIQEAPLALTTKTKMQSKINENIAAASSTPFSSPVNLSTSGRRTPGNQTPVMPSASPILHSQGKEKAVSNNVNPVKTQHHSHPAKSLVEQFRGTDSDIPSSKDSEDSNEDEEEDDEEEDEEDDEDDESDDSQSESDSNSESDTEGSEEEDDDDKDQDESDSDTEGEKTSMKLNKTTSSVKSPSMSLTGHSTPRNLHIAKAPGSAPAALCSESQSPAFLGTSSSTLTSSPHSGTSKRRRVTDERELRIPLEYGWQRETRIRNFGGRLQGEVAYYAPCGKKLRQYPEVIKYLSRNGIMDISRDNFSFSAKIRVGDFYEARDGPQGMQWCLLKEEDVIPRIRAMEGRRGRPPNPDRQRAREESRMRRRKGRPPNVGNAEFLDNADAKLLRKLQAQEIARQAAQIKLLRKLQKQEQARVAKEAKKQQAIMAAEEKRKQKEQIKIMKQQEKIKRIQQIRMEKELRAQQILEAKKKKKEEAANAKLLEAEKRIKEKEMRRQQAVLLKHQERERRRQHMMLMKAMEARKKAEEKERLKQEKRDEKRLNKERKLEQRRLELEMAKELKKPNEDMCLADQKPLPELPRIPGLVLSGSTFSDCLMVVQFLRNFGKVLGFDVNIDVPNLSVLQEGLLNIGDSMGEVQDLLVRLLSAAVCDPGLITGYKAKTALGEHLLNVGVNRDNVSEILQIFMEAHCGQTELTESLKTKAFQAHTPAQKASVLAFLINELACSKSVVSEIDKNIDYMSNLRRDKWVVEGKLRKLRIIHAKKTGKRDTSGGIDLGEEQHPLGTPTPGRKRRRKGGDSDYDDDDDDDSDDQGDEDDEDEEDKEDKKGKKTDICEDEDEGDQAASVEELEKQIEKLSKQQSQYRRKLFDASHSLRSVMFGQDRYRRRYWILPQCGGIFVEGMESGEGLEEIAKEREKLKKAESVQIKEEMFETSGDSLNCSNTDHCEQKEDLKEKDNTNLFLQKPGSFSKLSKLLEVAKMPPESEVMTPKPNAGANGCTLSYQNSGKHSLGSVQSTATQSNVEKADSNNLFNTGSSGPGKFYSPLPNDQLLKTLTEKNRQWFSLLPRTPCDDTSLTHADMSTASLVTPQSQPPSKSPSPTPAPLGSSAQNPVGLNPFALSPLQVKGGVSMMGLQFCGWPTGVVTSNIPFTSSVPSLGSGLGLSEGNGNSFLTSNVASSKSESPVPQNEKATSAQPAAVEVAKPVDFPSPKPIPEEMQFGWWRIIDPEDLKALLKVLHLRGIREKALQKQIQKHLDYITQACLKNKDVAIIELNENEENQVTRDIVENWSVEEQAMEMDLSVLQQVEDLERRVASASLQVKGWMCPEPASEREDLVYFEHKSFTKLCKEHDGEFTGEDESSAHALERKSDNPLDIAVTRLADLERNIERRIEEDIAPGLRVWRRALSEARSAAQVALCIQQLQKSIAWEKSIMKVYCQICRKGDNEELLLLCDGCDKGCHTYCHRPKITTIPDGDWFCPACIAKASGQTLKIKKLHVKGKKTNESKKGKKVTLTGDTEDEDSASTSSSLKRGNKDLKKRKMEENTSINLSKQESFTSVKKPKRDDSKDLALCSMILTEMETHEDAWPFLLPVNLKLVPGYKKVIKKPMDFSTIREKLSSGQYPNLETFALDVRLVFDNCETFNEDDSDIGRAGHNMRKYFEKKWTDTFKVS

For the experiment, the target named is Bromodomain adjacent to zinc finger domain protein 2B (Homo sapiens) (UniProt Q9UIF8). As to the kind of experiment: qHTS Assay for Inhibitors of BAZ2B. Also: nearly all actives have a fitted effect of over 60% in size. The following applies: AlphaScreen BAZ2B-H3K14Ac peptide displacement; series mostly up to 114 µM; activity change, negative = inhibition: at the top concentration. In short, it runs like this:
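Complex of BAZ2B and biotin-H3K14Ac (50 nM apiece) forms over 30 min at RT, then faces library compounds up to 110 uM for another 30 min; AlphaScreen beads added, 20 min dark incubation, luminescence read.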
Background: Quantitative high-throughput screening tests each substance at several concentrations.
On to `COc1ccc(CNC(=O)CCN2C(=O)c3ccccc3C2=O)cc1`, for which the “activity change, negative = inhibition” value was -3.11%. Consider `Cc1ccccc1CNC(=O)c1ccc(NC(=O)N2CCCCc3ccccc32)cc1`, for which the “activity change, negative = inhibition” value is -1.37%.

As for `O=C(COc1ccccc1)NCc1ccc2c(c1)CCN2C(=O)c1ccc(F)cc1`, the “activity change, negative = inhibition” value was -11.4%. For the compound `CC(C)Cn1c(=O)c2ccccc2n2c(CCC(=O)N3CCN(c4cccc(Cl)c4)CC3)nnc12`, the “activity change, negative = inhibition” value is -0.869%. Same read-out and setting: the figure for `Cc1oc(-c2ccccc2)nc1Cn1c(SCc2cccc(C(F)(F)F)c2)nc2cccnc21` is -3.84%.

Turning to `Cc1cccc(Cn2c(SCc3ccc(C(=O)N4CCC(C)CC4)cc3)nc3ccncc32)c1`, the “activity change, negative = inhibition” value is -16.1%.

Consider `COc1cc(OC)cc(C(=O)Nc2c(C(=O)Nc3ccc(F)cc3)oc3ccccc23)c1`, for which the “activity change, negative = inhibition” value was -0.325%. For `Cc1ccc(S(=O)(=O)n2nc(-c3ccc(Cl)cc3)nc2NCc2ccccc2)cc1`, the “activity change, negative = inhibition” value was 3.65%. As for `Cc1cccc(C2c3[nH]c4ccccc4c3CCN2C(=O)c2cc(-c3cccn3C)n[nH]2)n1` (stereo not drawn), the Potency is 12.6 µM (active).

For the compound `c1ccc(-c2cc(-c3nnc4sc(-c5ccccn5)nn34)[nH]n2)cc1`, the “activity change, negative = inhibition” value is -21.7%.

As for `COc1cc(/C=N/NC(=O)c2ccc(N3CCCC3=O)cc2)ccc1O`, the “activity change, negative = inhibition” value was -3.64%.

Consider `COc1ccc(/C=C/c2noc(-c3ccccc3O)n2)cc1OC`, for which the “activity change, negative = inhibition” value is 4.53%.

`Oc1ccc(N=Nc2nccs2)c(O)c1`: the Potency was 25.1 µM (active). As to `Cc1ccc2nc(-c3ccc(Br)cc3)cn2c1`, the “activity change, negative = inhibition” value is -16%.

For the compound `CNCC(O)CN1CCN(c2ccccc2OC)CC1` (stereo not drawn), the “activity change, negative = inhibition” value is -26%. For the compound `CCN1CCN(Cc2c(O)ccc3oc(C)c(C(=O)Nc4ccc(C)cc4C)c23)CC1`, the “activity change, negative = inhibition” value was -13.3%. On the same count and under the same terms, next, `Cc1ccsc1/C=N/Nc1ccc(Cl)nn1`: -32.3%. On the same count and under the same terms, the figure for `COc1ccc(OCC(O)CNC(=O)Nc2ccc(Cl)cc2)cc1` (stereo not drawn) is -5.34%.

`O=C(Nc1nc(-c2ccco2)c(-c2ccco2)s1)c1ccco1`: the Potency was 44.7 µM (active). For `O=C(Nc1ccc(Br)cc1)c1cc2nc(-c3ccccc3)cc(-c3ccccc3)n2n1`, the “activity change, negative = inhibition” value was 22.8%. Take `COc1ccc(-c2cn3nc(N4CCCC(C(=O)NCCCOC(C)C)C4)sc3n2)cc1` (stereo not drawn): the “activity change, negative = inhibition” value is -28%. For `CC(C)c1ccc2oc(-c3cc(NC(=O)c4cccs4)ccc3Cl)nc2c1`, the “activity change, negative = inhibition” value was -2.9%.

For the compound `CCOC(=O)C1CCN(c2ncnc3c2c(-c2ccccc2)cn3-c2cccc(C)c2)CC1`, the “activity change, negative = inhibition” value is -23.7%.

For `COc1ccc(CCNc2ncnc3c2cnn3-c2ccc(C)cc2)cc1`, the “activity change, negative = inhibition” value is 0.308%. `C(=N\Nc1ccc2ccccc2n1)/c1ccc2c(c1)OCO2`: the Potency is 50.1 µM (active). For `Cc1cccc(N2CCN(C(c3ccccc3)c3nnnn3CC3CCCO3)CC2)c1C` (stereo not drawn), the “activity change, negative = inhibition” value is -8.12%. On the same count and under the same terms, the figure for `O=C(Nc1nnc(CCOCCOCCc2nnc(NC(=O)c3ccco3)s2)s1)c1ccco1` is -25.7%; for `CCC(CC)C(=O)N1CCN(c2cccc(C)c2C)CC1` it is -21.9%.
